Assay outcomes from PubChem.
Hits are enriched below; roughly 21% of the tested compounds scored in any of these assays.
NS1 function inh: inhibitors of influenza NS1 protein function | Potency, µM (top dose mostly 46.1 µM), for inactives: top-dose activity, positive = more growth | hit rate 0.4% among 270,000 | AID 2326; calls by dose curve; note: potency is the fitted concentration of half-maximal effect; actives are rising curves; nearly all actives have a fitted effect of over 50% in size
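Growth recovery, yeast-based: influenza A NS1 expressed in S. cerevisiae causes slow growth, and suppressors are detected by OD600. The parent strain without NS1 is used as positive control.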
Shiga inhibitor: inhibitors of Shiga toxin in Vero cells | Vero cells, Shiga toxin protein synthesis inhibition reporter | inhibition, % at 38.7 µM | hit rate 9.2% among 290,000 | AID 2315; in the data active = inhibition mostly above about 28%, no sharp cut-off; inactive = mostly below about 43%; note: 0% is about no effect
Pf growth 48h: P. falciparum growth inhibition at 48 hours (one generation) | P. falciparum luciferase growth in erythrocytes, 48 h | Potency, µM (highest dose often 28.7 µM), inactives show at the highest dose activity change, negative = inhibition, most hits filed as inhibitors | hit rate 5.9% among 310,000; note: potency is the fitted concentration of half-maximal effect; % is set by controls: 0 for no effect and ±100 for the full control effect
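Read-out is firefly luciferase luminescence from an integrated reporter in P. falciparum, so falling signal marks reduced parasite growth. Infected erythrocytes were at 2% hematocrit and 0.1% parasitemia (final) in Albumax-supplemented RPMI 1640.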
Giardia FBPA inh: inhibitors of Giardia lamblia fructose-1,6-bisphosphate aldolase | purified Giardia FBPA | A8B2U2 | Potency, µM (titrated, usually from 59.6 µM), inactives show at the top dose activity, negative = inhibition, hits mostly inhibitors | hit rate 0.71% among 290,000; note: potency is the fitted concentration of half-maximal effect; % is set by controls: 0 for no effect and ±100 for the full control effect; nearly all actives have a fitted effect of over 55% in size
Target sequence (A8B2U2 whole entry, looked up): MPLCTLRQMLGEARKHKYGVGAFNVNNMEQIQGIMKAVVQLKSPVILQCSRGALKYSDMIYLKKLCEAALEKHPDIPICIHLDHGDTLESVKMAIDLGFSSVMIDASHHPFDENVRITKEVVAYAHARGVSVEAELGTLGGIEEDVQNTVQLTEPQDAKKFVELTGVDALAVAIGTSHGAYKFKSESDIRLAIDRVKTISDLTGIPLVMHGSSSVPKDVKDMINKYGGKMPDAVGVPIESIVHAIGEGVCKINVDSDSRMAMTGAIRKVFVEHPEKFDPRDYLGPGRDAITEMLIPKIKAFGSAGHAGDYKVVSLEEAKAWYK
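Giardia FBPA (40 nM reagent) was preincubated 10 min at RT with compound (up to 57.5 uM final), then substrate plus GAPDH/TPI/NAD/arsenate coupling system with diaphorase/resazurin was added; resorufin fluorescence (525/598 nm) was read after 20 min.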
Cycloheximide cs: counter-screen hit for Shiga toxin inhibitors, cycloheximide | hit rate 12% among 300,000 | cell reporter, cycloheximide protein synthesis inhibition counterscreen | max response, %; in the data active = max response mostly above about 13%, no sharp cut-off; inactive = mostly below about 14%; note: read at 38.3 µM for the half of the compounds with a filed dose; 0% is about no effect
Pf growth 96h: P. falciparum growth inhibition at 96 hour, primary screen for plastid delayed-death inhibitors. AID 504834. hit rate 6.9% among 320,000. P. falciparum luciferase reporter growth, 96 h. Potency, µM (series often up to 28.7 µM), inactives show top-dose activity change, negative = inhibition, hits mostly inhibitors; note: potency is the fitted concentration of half-maximal effect; % is set by controls: 0 for no effect and ±100 for the full control effect
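P. falciparum expressing integrated firefly luciferase, in erythrocytes at 2% hematocrit, 0.05% parasitemia, incubated with compounds 96 h at 37 C, 5% CO2. Growth inhibition read as loss of luminescence; two-generation exposure targets delayed-death apicoplast inhibitors.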
* hit, by the source's call; i = inactive; ? = inconclusive; / = no result shown; + = active, no number; [ ] = dose if it differs, or a comment. Unless noted, calls come from the whole dose curve; as a rule, active = well fitted curve in the direction sought with a large enough effect; inconclusive = small, poorly fitted or top-dose-only effect, or another doubt; inactive = no such curve, though single readings can be large; an effect the other way counts as inactive or inconclusive.

SMILES	NS1 function inh	Shiga inhibitor	Pf growth 48h	Giardia FBPA inh	Cycloheximide cs	Pf growth 96h
CCOc1ccc(NC(=S)Nc2ccc(C)c([N+](=O)[O-])c2)cc1	-3%	-10	/	-8%	-5	2.1µM*
COc1ccc(S(=O)(=O)N(C)c2ccc(C(=O)NCc3ccco3)cc2)cc1OC	-15%	-4	-23%	/	-3	1%
O=C(Nc1nccs1)c1ccc(-c2ccc(Cl)cc2Cl)o1	-3%	50*	-27%	7%	26*	-12%
Brc1ccc(-c2nnc(-c3ccccc3Br)o2)cc1	6%	93*	128%	1%	82*	160%
CN1CCN(c2ncc3nc(-c4cn(C)c5ccccc45)c(=O)n(-c4ccccc4)c3n2)CC1	/	/	/	-3%	/	/
COc1cc(NS(=O)(=O)c2ccc(NC(=O)Cc3ccccc3)cc2)nc(OC)n1	7%	-8	14%	-8%	-4	29%
CCOC(=O)N1CCN(C(=O)CCSc2ccc(C)cc2)CC1	0%	+	7%	3%	8.6*	/
CCc1ccc(C2c3[nH]c4ccccc4c3CCN2C(=O)c2cc(C)nn2C)cc1 (configuration not stated)	14%	-7	?	-1%	-1	9%
Cc1ccc(N(C(=O)Cc2c[nH]c3ccccc23)C(C(=O)NC2CCCCC2)c2ccco2)cc1 (configuration not stated)	5%	11	10µM*	0%	-2	?
NC(N)=N/N=C/c1ccc(OCc2ccc(Cl)cc2)cc1	-57%	27	0.33µM*	2%	15	2.3µM*
NC(=O)C1CCN(c2nc(-c3ccccc3[N+](=O)[O-])cs2)CC1	/	/	9%	/	/	0%
C=CCN1CCN(C(=O)c2cc3c(s2)CCCC3)CC1	18%	59	117%	/	15*	7%
O=C(Nc1ccc(S(=O)(=O)Nc2ncccn2)cc1)C(F)(F)F	0%	-14	-13%	?	-2	96%
Cc1nn(-c2ccccc2)c(C)c1/C=N/NC(=O)CSc1nnc(SCc2ccc(Cl)cc2)s1	12%	26	-19%	-3%	41*	?
CCN1CCN(c2nc(N(C)c3ccccc3)nc(N)c2[N+](=O)[O-])CC1	3%	-10	-11%	1%	1	?
CCOc1cccc(OCCCCn2cnc3ccccc3c2=O)c1	-6%	28	-9%	-3%	4	-13%
CC1(C)C2CCC(C2)C1(C)NC(=O)CNCc1cccs1 (configuration not stated)	/	3	-8%	?	6	2%
Cc1nn(-c2ccccc2)nc1C(=O)OCC(=O)N1CCC(C)CC1	/	/	1%	/	/	-5%
COc1cc(/C=N/NC(=O)CN(Cc2ccccc2)S(=O)(=O)c2ccc3c(c2)OCCO3)ccc1O	?	-10	-16%	-2%	0	-15%
CCc1ccc(NC(=O)CCCN2C(=S)NC(C)(C)CC2C)cc1 (configuration not stated)	/	28	?	0%	-1	1.9µM*
Cn1c(=O)c(-c2cc(Br)ccc2N)nc2ccccc21	-9%	60	/	-18%	33*	-24%
O=C(O)c1ccc(S(=O)(=O)N[C@H](Cc2ccc([N+](=O)[O-])cc2)C(=O)O)cc1	/	-2	2%	0%	3	8%
COc1ccc(-c2nnc(N3CCOCC3)c3ccccc23)cc1	23%	19	-9%	-5%	0	13µM*
C[C@H](NC(=O)c1ccco1)C(=O)NCc1cccs1	/	/	-22%	/	/	-27%
O=c1cc(-c2cccc(F)c2)[nH]c2cc(Cl)ccc12	/	i	/	-6%[89.2 µM]	-4	/
SMILES	NS1 function inh	Shiga inhibitor	Pf growth 48h	Giardia FBPA inh	Cycloheximide cs	Pf growth 96h
Cc1ccc(-n2nc3c(=O)n(CCCC(=O)NCc4ccc(F)cc4)nc(C)c3c2C)cc1	-2%	-8	8.3µM*	6%	7	13%
O=S(=O)(NC1CCCCC1N1CCN(c2ccc(F)cc2)CC1)c1ccc(Cl)cc1 (configuration not stated)	-13%	32	13µM*	5%	9	?
CCC(C)C(=O)Nc1nc(C)c(-c2csc(Nc3ccccc3OC)n2)s1 (configuration not stated)	20%	-14	9.3µM*	-8%	-4	12µM*
CCSc1ncc(Cl)c(C(=O)Nc2ccccc2)n1	6%	-9	3%	5%	5	8.3µM*
CCOCCCN(C(=O)Cn1nnc(-c2ccc(C)o2)n1)C(C(=O)NC1CCCC1)c1ccc(C)o1 (configuration not stated)	-4%	-1	?	11%	-6	?
COc1ccc(OC)c(-n2c(-c3ccc(O)cc3O)n[nH]c2=S)c1	-7%	-7	?	-16%	6	0.013µM*
COc1ccc(C(=O)Nc2ccc3ccccc3c2)cc1OC	-15%	68*	116%	2%	43*	61%
CC(C)CN1CCN(Cc2ccc3ncccc3c2)CC1CCO (configuration not stated)	-4%	-7	-4%	2%	5	?
CCOc1ccc(/C=C/c2c([N+](=O)[O-])c(=O)n(C)c(=O)n2C)cc1	0%	-14	?	2%	-1	1%
O=C(c1ccc(C#CC2(O)CCCCC2)cc1)N1CCOCC1	-1%	37	22%	-4%	16	/
Cc1nonc1CC(=O)NC1CCCc2c1cnn2-c1ccc(F)cc1F (configuration not stated)	4%	16	4%	/	1	15%
COc1ccc(C2Nc3ccccc3C(=O)N2c2ccc(F)cc2)cc1CSc1ccccn1 (configuration not stated)	23%	12	22%	0%	15*	0%
O=C(O)c1ccc(N/N=C2/CCCc3ccccc32)cc1	-7%	59*	68%	-1%	33*	63%
NC(=S)N/N=C/c1ccc(-c2ccc(SC(F)F)cc2)o1	-3%	41*	?	-23%	38*	?
COC(=O)c1ccc(C2OCC(C)(C)CO2)cc1	/	150*	250%	6%	49*	?
